From PubChem BioAssay (Tox21)
Records with an inconclusive call do not appear. Activity calls are given as the source filed them. Unless noted, calls follow the shape of the dose curve; as a rule, active = well fitted curve in the direction sought with a large enough effect in the repeat runs; inconclusive = weak or mixed curves; inactive = no such curve, though single readings can be large; an effect the other way counts as inactive or inconclusive.

Tests used:
[1] = qHTS assay to identify small molecule agonists of the peroxisome proliferator-activated receptor delta (PPARd) signaling pathway - cell viability counter screen (AID 743211); also: nearly all actives have a fitted effect of over 55% in size
Outline: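 Read-out: CellTiter-Glo luminescence, 30 min RT, measured in the same wells as the beta-lactamase reporter. Cells: GeneBLAzer PPAR delta UAS-bla HEK293H, 3000 cells/well, compound exposure 17 h at 37C.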

[2] = biological target: Peroxisome proliferator-activated receptor delta (Homo sapiens) (UniProt Q03181); experiment: qHTS assay to identify small molecule agonists of the peroxisome proliferator-activated receptor delta (PPARd) signaling pathway (AID 743212; calls by dose curve)
Outline: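 Beta-lactamase reporter read by fluorescence (LiveBLAzer B/G FRET, 2 h, room temperature). Test agents, in DMSO, incubated at 37 C with PPARd-bla HEK293H cells.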

[3] = qHTS assay to identify small molecule antagonists of the peroxisome proliferator-activated receptor delta (PPARd) signaling pathway - cell viability counter screen (AID 743213); also: nearly all actives have a fitted effect of over 50% in size
Outline: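 HEK293H PPARd UAS-bla cells, 5 h pre-incubation, compound + L165041 300 nM final, 17 h 37 C; B/G FRET substrate 2 h RT; then CellTiter-Glo 30 min RT, luminescence.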

[4] = biological target: Peroxisome proliferator-activated receptor delta (Homo sapiens) (UniProt Q03181); experiment: qHTS assay to identify small molecule antagonists of the peroxisome proliferator-activated receptor delta (PPARd) signaling pathway (AID 743215; active = well fitted inhibition curve with a large enough effect in the signal ratio in the repeat runs, not every such curve was filed as active; the % refers to the signal ratio;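 also: cells stimulated with agonist L165041 at 300 nM final during compound exposure; series mostly up to about 62 µM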)
Outline: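 Here, a reporter line (HEK293H, beta-lactamase under a UAS) measures PPARd signaling. Compounds are tested against agonist L165041 at 300 nM final concentration over 17 h at 37 C, with fluorescence read after substrate.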

[5] = biological target: Bile acid receptor (Homo sapiens) (UniProt Q96RI1); experiment: qHTS assay to identify small molecule antagonists of the farnesoid-X-receptor (FXR) signaling pathway (AID 743217; active = well fitted inhibition curve with a large enough effect in the signal ratio in the repeat runs, not every such curve was filed as active; the % refers to the signal ratio)
Outline: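 Test compounds are pin-transferred onto FXR-bla HEK 293T cells, then chenodeoxycholic acid is added at 50 uM final. After 16 h at 37 °C, LiveBLAzer B/G substrate is applied for 2 h at room temperature and fluorescence read.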

[6] = qHTS assay to identify small molecule agonists of the farnesoid-X-receptor (FXR) signaling pathway - cell viability counter screen (AID 743218); also: nearly all actives have a fitted effect of over 45% in size
Outline: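 Quantitative HTS counter screen measuring ATP-based viability via CellTiter-Glo luminescence in HEK 293T cells carrying a UAS-driven beta-lactamase reporter, after 16 h compound exposure at 37 C.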

[7] = biological target: Bile acid receptor (Homo sapiens) (UniProt Q96RI1); experiment: qHTS assay to identify small molecule agonists of the farnesoid-X-receptor (FXR) signaling pathway (AID 743220; active = well fitted activation curve with a large enough effect in the signal ratio in the repeat runs, not every such curve was filed as active; the % refers to the signal ratio)
Outline: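 FXR-UAS-bla HEK 293T cells carrying a UAS-driven beta-lactamase reporter were plated for 5 h at 37C/5% CO2, then exposed to DMSO-dissolved Tox21 10K compounds for 16 h at 37C. A LiveBLAzer B/G FRET substrate was loaded for 2 h at room temperature before fluorescence reading.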

[8] = qHTS assay to identify small molecule antagonists of the farnesoid-X-receptor (FXR) signaling pathway - cell viability counter screen (AID 743221; active = well fitted cell-killing curve with a large enough effect in the repeat runs, not every such curve was filed as active; also: nearly all actives have a fitted effect of over 50% in size)
Outline: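 HEK 293T FXR-bla cells, 5 h pre-incubation; compound + CDCA 50 uM final, 16 h, 37 C; beta-lactamase FRET read first, then CellTiter-Glo luminescence, 30 min RT.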

[9] = biological target: Vitamin D3 receptor (Homo sapiens) (UniProt P11473); experiment: qHTS assay to identify small molecule antagonists of the vitamin D receptor (VDR) signaling pathway (AID 743223; active = well fitted inhibition curve with a large enough effect in the signal ratio in the repeat runs, not every such curve was filed as active; the % refers to the signal ratio)
Outline: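 Beta-lactamase reporter read-out: FRET substrate fluorescence after 2 h at room temperature, following 16 h exposure of VDR-bla cells to test compound plus 3 nM (final) 1alpha,25-dihydroxyvitamin D3 agonist at 37C.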

[10] = biological target: Vitamin D3 receptor (Homo sapiens) (UniProt P11473); experiment: qHTS assay to identify small molecule agonists of the vitamin D receptor (VDR) signaling pathway (AID 743222; calls by dose curve)
Outline: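 Tox21 cell reporter format: VDR-bla line, 16 h compound exposure in 5% CO2 at 37C, then fluorescence intensity after 2 h with LiveBLAzer B/G FRET substrate.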

Measured: Potency

Bile acid receptor (Homo sapiens), sequence (Q96RI1 whole entry, looked up): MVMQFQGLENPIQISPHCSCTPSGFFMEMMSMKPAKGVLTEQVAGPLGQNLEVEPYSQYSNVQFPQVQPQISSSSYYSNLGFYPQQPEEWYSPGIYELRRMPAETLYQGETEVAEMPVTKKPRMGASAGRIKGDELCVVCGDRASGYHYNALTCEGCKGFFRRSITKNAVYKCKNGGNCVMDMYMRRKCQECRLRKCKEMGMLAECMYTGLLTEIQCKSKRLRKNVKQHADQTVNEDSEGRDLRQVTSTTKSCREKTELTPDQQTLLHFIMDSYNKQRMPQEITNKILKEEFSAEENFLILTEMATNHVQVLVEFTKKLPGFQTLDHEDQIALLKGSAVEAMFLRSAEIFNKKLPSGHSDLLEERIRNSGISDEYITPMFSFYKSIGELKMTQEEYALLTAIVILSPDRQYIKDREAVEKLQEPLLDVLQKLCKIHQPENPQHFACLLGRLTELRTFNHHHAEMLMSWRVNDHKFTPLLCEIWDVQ
Peroxisome proliferator-activated receptor delta (Homo sapiens), sequence (Q03181 whole entry, looked up): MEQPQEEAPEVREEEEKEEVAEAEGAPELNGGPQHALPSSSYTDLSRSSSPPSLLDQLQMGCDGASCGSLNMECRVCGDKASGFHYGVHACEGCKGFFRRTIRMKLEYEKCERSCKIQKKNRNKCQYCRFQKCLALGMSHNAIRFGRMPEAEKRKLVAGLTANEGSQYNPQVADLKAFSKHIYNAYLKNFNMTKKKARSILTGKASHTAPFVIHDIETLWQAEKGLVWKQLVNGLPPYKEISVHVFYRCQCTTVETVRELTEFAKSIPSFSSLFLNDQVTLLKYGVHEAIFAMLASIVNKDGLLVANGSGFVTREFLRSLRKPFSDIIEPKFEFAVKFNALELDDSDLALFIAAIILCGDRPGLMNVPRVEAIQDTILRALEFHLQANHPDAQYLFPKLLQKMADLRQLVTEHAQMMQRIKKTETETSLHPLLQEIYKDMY
Vitamin D3 receptor (Homo sapiens), sequence (P11473 whole entry, looked up): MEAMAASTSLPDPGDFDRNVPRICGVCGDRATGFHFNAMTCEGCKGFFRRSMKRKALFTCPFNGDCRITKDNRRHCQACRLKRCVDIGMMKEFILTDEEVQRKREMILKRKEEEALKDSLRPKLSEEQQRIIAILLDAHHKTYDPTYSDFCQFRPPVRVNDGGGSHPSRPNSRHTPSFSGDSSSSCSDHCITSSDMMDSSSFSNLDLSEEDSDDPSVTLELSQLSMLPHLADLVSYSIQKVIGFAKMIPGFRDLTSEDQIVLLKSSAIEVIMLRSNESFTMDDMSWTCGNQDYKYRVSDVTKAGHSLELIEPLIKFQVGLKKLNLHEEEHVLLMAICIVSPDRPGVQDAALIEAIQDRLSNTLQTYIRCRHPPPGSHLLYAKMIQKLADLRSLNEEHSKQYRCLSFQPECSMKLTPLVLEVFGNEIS

NNCc1ccccc1
not listed: [9] | [10]
inactive: all other assays above

Cc1cc(OC(=O)N(C)C)nn1C(=O)N(C)C
not listed: [9] | [10]
inactive: all other assays above

CCCCOC(C)=O
not listed: [9] | [10]
inactive: all other assays above

CN(C)C(=O)Oc1cc(OC(=O)N(C)C)cc(C(O)CNC(C)(C)C)c1 (configuration not stated)
not listed: [10]
inactive: all other assays above

Cc1cccc2sc3nncn3c12
not listed: [9] | [10]
inactive: all other assays above

O=C(Cl)CCl
not listed: [9]
inactive: all other assays above

NCCOS(=O)(=O)O
inactive: all assays above

BrCc1ccc(Br)cc1
inactive: all assays above

Cc1ccc2c(c1)C1CN(C)CCC1N2 (configuration not stated)
inactive: all assays above

CCNc1nc(Cl)nc(NC(C)(C)C)n1
not listed: [10]
inactive: all other assays above

CC(C)(C)NC[C@H](O)c1ccc(O)cc1Cl
inactive: all assays above

CCCCS(=O)(=O)Cl
inactive: all assays above

CN(C)CCN(C)C
inactive: all assays above

CCN(CC)CCOC(=O)C(O)(c1ccccc1)c1ccccc1
not listed: [9] | [10]
inactive: all other assays above

CC1=C2[C@H]3OC(=O)[C@@H](C)[C@@H]3CC[C@@]2(C)C=CC1=O
not listed: [9] | [10]
inactive: all other assays above

CCN[C@@H](C)Cc1cccc(C(F)(F)F)c1
not listed: [9] | [10]
inactive: all other assays above

ClCOCCl
not listed: [8] | [9] | [10]
inactive: all other assays above

CC(C)(C)C(=O)Cl
not listed: [9] | [10]
inactive: all other assays above

COc1ccc(C=O)cc1O
not listed: [9] | [10]
inactive: all other assays above

CCC(C(N)=O)N1CCCC1=O (configuration not stated)
inactive: all assays above

NNC(N)=O
not listed: [9]
inactive: all other assays above

N[C@@H]1C[C@H]1c1ccccc1
inactive: all assays above

COc1ccc(CN2CCNCC2)c(OC)c1OC
not listed: [9] | [10]
inactive: all other assays above

O=C1CC(=O)NC(=O)N1
inactive: all assays above

Clc1ccc(C(Cl)(Cl)Cl)cn1
not listed: [9] | [10]
inactive: all other assays above

OP(O)c1ccccc1
not listed: [10]
inactive: all other assays above

C1CN2CCC1CC2
not listed: [9] | [10]
inactive: all other assays above

O=C(O)c1c(Cl)ccc2cc(Cl)cnc12
inactive: all assays above

COc1cc(CCN)cc(OC)c1OC
not listed: [10]
inactive: all other assays above

COP(=O)(O)OC
not listed: [9] | [10]
inactive: all other assays above

O=C(Cl)/C=C/C(=O)Cl
not listed: [9]
inactive: all other assays above

CCOC(=O)NC(C)(C)Cc1ccc(Cl)cc1
inactive: all assays above

CCCCCCCC(=O)Cl
not listed: [9] | [10]
inactive: all other assays above

C(COCC1CO1)OCC1CO1 (configuration not stated)
not listed: [9] | [10]
inactive: all other assays above

CN(C)CCc1c[nH]c2cccc(OP(=O)(O)O)c12
not listed: [9] | [10]
inactive: all other assays above

COc1ccccc1OC
not listed: [5] | [7] | [9]
inactive: all other assays above

O=c1[nH]oc2c1CCNC2
inactive: [1] | [2] | [3] | [4] | [6] | [8]

O=C/C=C/c1ccco1
inactive: [1] | [2] | [3] | [4] | [6] | [8]

O=C1CCCCC1Cl (configuration not stated)
not listed: [10]
inactive: all other assays above

CC[C@@H](CO)NC(=O)[C@@H]1C=C2c3cccc4[nH]cc(c34)C[C@H]2N(C)C1
inactive: [1] | [2] | [3] | [4] | [6] | [8]

O=C(Cl)c1ccccc1
not listed: [6]
inactive: all other assays above

CCc1cc(OC)c(C[C@H](C)N)cc1OC
not listed: [8]
inactive: all other assays above

BrCC1CO1 (configuration not stated)
not listed: [6] | [10]
inactive: all other assays above

CC(C)N(Cc1ccccc1)C(=O)C(C)(C)C
not listed: [5]
inactive: all other assays above

C=CC1(C)OC(=O)N(c2cc(Cl)cc(Cl)c2)C1=O (configuration not stated)
not listed: [10]
inactive: all other assays above

O=C(CCl)NCO
not listed: [5] | [7] | [9]
inactive: all other assays above

CCC1(CC)C(=O)C=CNC1=O
inactive: [1] | [2] | [3] | [4] | [6] | [8]

CCCOC(=O)c1cncn1C(C)c1ccccc1 (configuration not stated)
inactive: [1] | [2] | [3] | [4] | [6] | [8]

CN(C)C1CCCCC1
not listed: [5] | [7]
inactive: all other assays above

Cl/C=C/CCl
not listed: [5] | [7]
inactive: all other assays above

BrCCc1ccccc1
inactive: [1] | [2] | [3] | [4] | [6] | [8]

O=C(O)CBr
not listed: [5] | [7]
inactive: all other assays above

CCOC(=O)COc1ccc(Cl)cc1Cl
inactive: [1] | [2] | [3] | [4] | [6] | [8]

COC[C@@H](NC(C)=O)C(=O)NCc1ccccc1
not listed: [5] | [7] | [9]
inactive: all other assays above

CCC(C)(C#N)N=NC(C)(C#N)CC (configuration not stated)
inactive: [1] | [2] | [3] | [4] | [6] | [8]

O=S1(=O)OCCO1
not listed: [5]
inactive: all other assays above

CON(C)C(=O)Nc1ccc(Br)cc1
not listed: [5] | [9] | [10]
inactive: all other assays above

[P]#[In]
not listed: [5] | [7] | [9]
inactive: all other assays above
